Data taken from PubChem BioAssay AID1159580 (chemical genetic matrix, 2015).
Screen size: about 5,500 compounds; about 2,000 (36%) were called active. Not shown: some 18% with an inconclusive outcome. Rule as the data show it: active = normalized growth mostly below about 0.91 (no sharp cut-off); inconclusive = no clear call, values can overlap the other calls; inactive = mostly above about 0.92. The list shows a part of the results.

Assay: chemical genetic growth profiling, strain panel (AID 1159580);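 also: tested at 20 µM; growth read once vehicle control cultures reached saturation at 30 °C; 1 = growth at the plate median or of vehicle wells; lower values mean less growth of the strain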
Conditions: growth OD
[1] = S. cerevisiae deletion strains, locus YDL101C, strain DUN1, stronger effect = lower value
[2] = S. cerevisiae deletion strains, locus YHR030C, strain SLT2, stronger effect = lower value

Measured: normalized growth

CC(C)(C)S(=O)(=O)/C(C#N)=C/N1CCCCC1
inactive: S. cerevisiae deletion strains, locus YBR229C, strain ROT2, stronger effect = lower value 1.02 | [1] 0.989 | S. cerevisiae deletion strains, locus YDR150W, strain NUM1, stronger effect = lower value 0.995 | S. cerevisiae deletion strains, locus YEL061C, strain CIN8, stronger effect = lower value 1.05 | S. cerevisiae deletion strains, locus YGR078C, strain PAC10, stronger effect = lower value 0.993 | [2] 1.02 | S. cerevisiae deletion strains, locus YHR087W, strain rtc3, stronger effect = lower value 0.992 | S. cerevisiae deletion strains, locus YJL187C, strain SWE1, stronger effect = lower value 0.986 | S. cerevisiae deletion strains, locus YJR043C, strain POL32, stronger effect = lower value 0.983 | S. cerevisiae deletion strains, locus YJR075W, strain HOC1, stronger effect = lower value 1.02 | S. cerevisiae deletion strains, locus YLR039C, strain RIC1, stronger effect = lower value 1.02 | S. cerevisiae deletion strains, locus YLR058C, strain SHM2 (second series), stronger effect = lower value 1.01 | S. cerevisiae deletion strains, locus YLR085C, strain ARP6, stronger effect = lower value 1.04 | S. cerevisiae deletion strains, locus YLR262C, strain YPT6, stronger effect = lower value 1.03 | S. cerevisiae deletion strains, locus YML094W, strain GIM5, stronger effect = lower value 1.02 | S. cerevisiae deletion strains, locus YMR219W, strain ESC1, stronger effect = lower value 1.02 | S. cerevisiae deletion strains, locus YMR263W, strain SAP30, stronger effect = lower value 1 | S. cerevisiae deletion strains, locus YNL128W, strain TEP1, stronger effect = lower value 1 | S. cerevisiae deletion strains, locus YNL153C, strain GIM3, stronger effect = lower value 1 | S. cerevisiae deletion strains, locus YNL298W, strain CLA4 (second series), stronger effect = lower value 1.02 | S. cerevisiae deletion strains, locus YNL322C, strain KRE1, stronger effect = lower value 1.02 | S. cerevisiae deletion strains, locus YNR030W, strain Alg12, stronger effect = lower value 1.02 | S. cerevisiae deletion strains, locus YPL055C, strain LGE1, stronger effect = lower value 0.963 | S. cerevisiae deletion strains, locus YPL241C, strain CIN2, stronger effect = lower value 1.02 | S. cerevisiae deletion strains, locus YPR135W, strain CTF4, stronger effect = lower value 0.988 | S. cerevisiae strains, strain wild type, stronger effect = lower value 1.01

FC(F)(F)c1cccc(-n2c(CSCc3cccc4ccccc34)n[nH]c2=S)c1
inactive: S. cerevisiae deletion strains, locus YAR019C, strain CDC15, stronger effect = lower value 0.986 | S. cerevisiae deletion strains, locus YBL105C, strain PKC1, stronger effect = lower value 1 | S. cerevisiae deletion strains, locus YBR135W, strain CKS1, stronger effect = lower value 0.996 | S. cerevisiae deletion strains, locus YBR136W, strain MEC1, stronger effect = lower value 1 | S. cerevisiae deletion strains, locus YBR160W, strain CDC28, stronger effect = lower value 0.986 | S. cerevisiae deletion strains, locus YDL017W, strain CDC7, stronger effect = lower value 0.993 | S. cerevisiae deletion strains, locus YDL028C, strain MPS1, stronger effect = lower value 0.985 | [1] 0.989 | S. cerevisiae deletion strains, locus YDL108W, strain KIN28, stronger effect = lower value 0.998 | S. cerevisiae deletion strains, locus YDL132W, strain cdc53, stronger effect = lower value 0.988 | S. cerevisiae deletion strains, locus YDL214C, strain PRR2, stronger effect = lower value 0.993 | S. cerevisiae deletion strains, locus YDR052C, strain DBF4, stronger effect = lower value 1 | S. cerevisiae deletion strains, locus YDR054C, strain cdc34, stronger effect = lower value 0.992 | S. cerevisiae deletion strains, locus YDR226W, strain ADK1, stronger effect = lower value 0.986 | S. cerevisiae deletion strains, locus YDR477W, strain SNF1, stronger effect = lower value 0.976 | S. cerevisiae deletion strains, locus YER123W, strain YCK3, stronger effect = lower value 0.958 | S. cerevisiae deletion strains, locus YER133W, strain GLC7, stronger effect = lower value 0.969 | S. cerevisiae deletion strains, locus YFL009W, strain cdc4, stronger effect = lower value 0.978 | S. cerevisiae deletion strains, locus YFL029C, strain CAK1, stronger effect = lower value 0.993 | S. cerevisiae deletion strains, locus YFR003C, strain YPI1, stronger effect = lower value 1 | S. cerevisiae deletion strains, locus YFR019W, strain FAB1, stronger effect = lower value 1.01 | S. cerevisiae deletion strains, locus YFR028C, strain CDC14, stronger effect = lower value 0.994 | S. cerevisiae deletion strains, locus YGR040W, strain KSS1, stronger effect = lower value 0.991 | S. cerevisiae deletion strains, locus YGR052W, strain FMP48, stronger effect = lower value 1.08 | S. cerevisiae deletion strains, locus YGR092W, strain DBF2, stronger effect = lower value 0.952 | [2] 1.12 | S. cerevisiae deletion strains, locus YHR079C, strain IRE1, stronger effect = lower value 1.1 | S. cerevisiae deletion strains, locus YHR082C, strain KSP1, stronger effect = lower value 1.09 | S. cerevisiae deletion strains, locus YHR205W, strain SCH9, stronger effect = lower value 1.01 | S. cerevisiae deletion strains, locus YIL147C, strain SLN1, stronger effect = lower value 0.999 | S. cerevisiae deletion strains, locus YJL095W, strain BCK1, stronger effect = lower value 1.06 | S. cerevisiae deletion strains, locus YJL128C, strain PBS2, stronger effect = lower value 0.979 | S. cerevisiae deletion strains, locus YJL157C, strain FAR1, stronger effect = lower value 0.966 | S. cerevisiae deletion strains, locus YJR016C, strain ILV3, stronger effect = lower value 0.993 | S. cerevisiae deletion strains, locus YJR066W, strain TOR1 (second series), stronger effect = lower value 0.936 | S. cerevisiae deletion strains, locus YJR066W, strain TOR1, stronger effect = lower value 1.09 | S. cerevisiae deletion strains, locus YKL048C, strain ELM1, stronger effect = lower value 1 | S. cerevisiae deletion strains, locus YKL067W, strain YNK1, stronger effect = lower value 0.989 | S. cerevisiae deletion strains, locus YKL101W, strain HSL1, stronger effect = lower value 0.986 | S. cerevisiae deletion strains, locus YKL193C, strain SDS22, stronger effect = lower value 0.99 | S. cerevisiae deletion strains, locus YKL203C, strain TOR2, stronger effect = lower value 1.06 | S. cerevisiae deletion strains, locus YLR113W, strain HOG1, stronger effect = lower value 1.07 | S. cerevisiae deletion strains, locus YLR133W, strain CKI1, stronger effect = lower value 1 | S. cerevisiae deletion strains, locus YLR403W, strain SFP1, stronger effect = lower value 0.973 | S. cerevisiae deletion strains, locus YML070W, strain DAK1, stronger effect = lower value 0.993 | S. cerevisiae deletion strains, locus YMR001C, strain CDC5, stronger effect = lower value 0.992 | S. cerevisiae deletion strains, locus YMR205C, strain PFK2 (second series), stronger effect = lower value 1 | S. cerevisiae deletion strains, locus YMR277W, strain FCP1, stronger effect = lower value 0.976 | S. cerevisiae deletion strains, locus YNL006W, strain LST8, stronger effect = lower value 0.984 | S. cerevisiae deletion strains, locus YNL020C, strain ARK1, stronger effect = lower value 1 | S. cerevisiae deletion strains, locus YNL161W, strain CBK1, stronger effect = lower value 0.998 | S. cerevisiae deletion strains, locus YNL183C, strain NPR1, stronger effect = lower value 1.13 | S. cerevisiae deletion strains, locus YNL207W, strain RIO2, stronger effect = lower value 0.989 | S. cerevisiae deletion strains, locus YNL222W, strain SSU72, stronger effect = lower value 0.997 | S. cerevisiae deletion strains, locus YNL307C, strain MCK1 (second series), stronger effect = lower value 1 | S. cerevisiae deletion strains, locus YOL078W, strain AVO1, stronger effect = lower value 0.99 | S. cerevisiae deletion strains, locus YOL136C, strain PFK27, stronger effect = lower value 0.991 | S. cerevisiae deletion strains, locus YOR061W, strain CKA2, stronger effect = lower value 0.977 | S. cerevisiae deletion strains, locus YOR119C, strain RIO1, stronger effect = lower value 1.02 | S. cerevisiae deletion strains, locus YOR231W, strain MKK1, stronger effect = lower value 1.09 | S. cerevisiae deletion strains, locus YOR329C, strain SCD5, stronger effect = lower value 0.993 | S. cerevisiae deletion strains, locus YPL031C, strain PHO85, stronger effect = lower value 0.977 | S. cerevisiae deletion strains, locus YPL153C, strain RAD53, stronger effect = lower value 0.962 | S. cerevisiae deletion strains, locus YPL204W, strain HRR25, stronger effect = lower value 0.967 | S. cerevisiae deletion strains, locus YPL209C, strain IPL1, stronger effect = lower value 0.99 | S. cerevisiae deletion strains, locus YPL256C, strain CLN2, stronger effect = lower value 1.1 | S. cerevisiae deletion strains, locus YPR025C, strain CCL1, stronger effect = lower value 0.992 | S. cerevisiae deletion strains, locus YPR106W, strain ISR1, stronger effect = lower value 0.981 | S. cerevisiae deletion strains, locus YPR111W, strain DBF20, stronger effect = lower value 0.993 | S. cerevisiae deletion strains, strain NNK1, stronger effect = lower value 1.01 | S. cerevisiae deletion strains, strain TSCII, stronger effect = lower value 0.995
